Screens deposited in PubChem by National Center for Advancing Translational Sciences (NCATS).
Cycloheximide cs = Cycloheximide Counterscreen for Small Molecule Inhibitors of Shiga Toxin; cell reporter, cycloheximide protein synthesis inhibition counterscreen; max response, %; 300,000 compounds, 12% hits; in the data active means max response mostly above about 13%, no sharp cut-off; inactive means mostly below about 14%; further: read at 38.3 µM for the half of the compounds with a filed dose; 0% is about no effect
Shiga inhibitor = A qHTS for Small Molecule Inhibitors of Shiga Toxin; Vero cells, Shiga toxin protein synthesis inhibition reporter; inhibition, % at 38.7 µM; AID 2315, 2010; 290,000 compounds, 9.2% hits; in the data active means inhibition mostly above about 28%, no sharp cut-off; inactive means mostly below about 43%; further: 0% is about no effect
FMDV inh = High Throughput Screening for Foot and Mouth Disease Virus Antivirals | FMDV antiviral cell-based qHTS | Potency, µM (top dose mostly 57.9 µM), inactives show at the highest dose activity change, negative = inhibition, usual class: inhibitors | 410,000 compounds, 1.2% hits | AID 1159524, 2015; calls by dose curve; tested in HEK293T cells; further: read-out not given here; potency means the concentration at half of the fitted maximal effect; on the % scale 0 is the no-effect control and ±100 the full control effect; nearly all actives have a fitted effect of over 45% in size
Sm TGR block = qHTS Assay for the Inhibitors of Schistosoma Mansoni Peroxiredoxins; Schistosoma mansoni thioredoxin glutathione reductase (TGR), Q962Y6; purified TGR, DTNB reduction, TNB absorbance 405 nm; Potency, µM (titrated, usually from 114 µM), for the others: at the highest dose activity change, negative = inhibition, actives largely listed as inhibitors; 360,000 compounds, 3% hits; AID 485364, 2010; active means well fitted inhibition curve with a large enough effect; inconclusive means small, poorly fitted or top-dose-only effect; inactive means no such curve, though single readings can be large or run the other way; further: potency means the concentration at half of the fitted maximal effect; on the % scale 0 is the no-effect control and ±100 the full control effect; nearly all actives have a fitted effect of over 60% in size
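Kinetic colorimetric format: TGR-catalysed, NADPH-driven DTNB reduction monitored via TNB absorbance. Enzyme dispensed at 20 nM; compound exposure 15 min at room temperature before reaction start.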
Starred values were filed as active, the others as inactive; ? = inconclusive; . = not tested or not shown; [ ] = dose if it differs, or a comment. Rows were chosen to be rich in hits. Some 12% of all compounds tested hit in one or more screens of this group.

SMILES	Cycloheximide cs	Shiga inhibitor	FMDV inh	Sm TGR block
Nc1cnnc(N/N=C\c2ccccc2)c1Cl	.	.	31%	.
CCOc1ccc(CNC(=O)CCS(=O)(=O)c2cc3c4c(c2)CCN4C(=O)CC3)cc1	.	.	-2%	1%
CCOc1ccccc1C(=O)Nc1cc(-c2ccc(C)cc2)no1	.	.	11%	9%
Cc1ccc(N2CC(C(=O)NCc3nnnn3-c3ccc(C)c(C)c3)CC2=O)cc1C (stereo not given)	.	.	-15%	4%
CN1CCN(c2ccc(NC(=O)c3ccc([N+](=O)[O-])o3)cc2Cl)CC1	29*	55	0%	?
O=C(CSc1ncccc1-c1nc2ccccc2[nH]1)N1CCCCC1	34*	79*	12%	-17%
Cc1ccn2c(c1)nc(=O)c1cc(S(=O)(=O)N3CCCCC3)c(Cl)cc12	.	.	-25%	-1%
Cn1c(=O)c(-c2cccs2)nc2cnc(OCc3ccccc3)nc21	.	.	-12%	.
COc1ccccc1/C=c1\sc2nc(-c3ccco3)nn2c1=O	1	-2	15%	11µM*
CSc1nc(-c2ccccc2)c(-c2ccccc2)[nH]1	-2	-8	-21%	0%
CC(=O)c1cc2c(=O)c3cc(C)ccc3oc2nc1C	30*	121*	32%	-4%
Cc1cc(C(=O)CS(=O)(=O)c2ccc(Cl)cc2)cc(C)c1O	6	32	10%	4.5µM*
CCc1ccc(NC(=O)CSc2cn(CC(=O)N3CCOCC3)c3ccccc23)cc1	.	.	13%	-1%
C/C(=N\NC(=O)c1ccc(Cl)cc1)c1cccc(NC(=O)c2cccnc2)c1	38*	45*	-4%	1%
CCN(CC)S(=O)(=O)c1cccc(N=NC2=C(O)CCCC2=O)c1	-2	-14	6%	-4%
O=C(O)c1cnn(-c2nc(-c3ccc(Br)cc3)cs2)c1C(F)(F)F	45*	53*	32%	4%
O=C(CSc1ncn[nH]1)Nc1ccccc1Sc1ccc(Cl)cc1	-3	-4	16µM*	16%
CCc1cccc(CC)c1NC(=O)CCCSc1nc2ccccc2s1	4	-20	?	-1%
O=C(N/N=C/c1ccc[nH]1)c1ccccc1O	37*	40*	0%	-4%
Cc1cc(C(=O)CN2C(=O)NC3(CCCc4ccccc43)C2=O)c(C)n1Cc1ccccc1 (stereo not given)	25*	20	-13%	-20%
CCc1ccc(S(=O)(=O)Nc2cccc(-c3ccc(N4CCCCC4)nn3)c2)s1	.	.	37%	7%
Cc1ccc2c(c1)COc1c3ccc(C(=O)N[C@@H](C)CO)cc3nn1-2	42*	53*	28%	19%
Cc1cc(C(=O)NNC(=O)Nc2ccccc2)no1	-1	1	3%	1%
Cc1cc(NC(=O)COC(=O)C2CC2)ccc1Br	.	.	21%	-23%
O=C(c1ccc(OCc2cn3ccccc3n2)cc1)N1CCN(S(=O)(=O)c2ccccc2F)CC1	.	.	5%	-15%
SMILES	Cycloheximide cs	Shiga inhibitor	FMDV inh	Sm TGR block
c1ccc(CSc2nnc(SCc3ccccn3)s2)nc1	30*	59*	40%	4%
CS(=O)(=O)N1CCc2cc(C(=O)Nc3ccc(Cl)cc3)ccc21	17*	13	-11%	-15%
COc1cc(NC(=S)NC(C)=O)ccc1NC(=O)C(C)C	25*	61*	57%	-1%
COC(=O)c1cc(-c2ccc(Cl)cc2)n[nH]1	38*	47*	50%	12%
Cc1c(C(=O)O)cccc1-c1ccc(/C=C2\SC(=O)NC2=O)o1	3	-6	?	-1%
CC(=O)N1CCN(c2ccc(NC(=O)c3ccc(Br)o3)cc2Cl)CC1	28*	27	18%	?
Nc1ncccc1OCc1ccc(Cl)c(Cl)c1	47*	56*	-29%	14%
Cc1cc([N+](=O)[O-])cc(/C=N/n2c(C)nc3ccccc3c2=O)c1O	1	12	?	-6%
O=C1NC(=S)N(Cc2ccco2)C(=O)/C1=C\c1cccs1	8	-13	.	3.5µM*
Cc1ccc(C(C)C)c(OCc2ccc(C(=O)Nc3ccc(S(N)(=O)=O)cc3C)o2)c1	.	.	-11%	-12%
O=S(=O)(O)c1cc(O)ccc1O	.	.	-17%	-20%
CCc1ccc(C(=O)NCC2COc3ccccc3O2)o1 (stereo not given)	23*	57*	7%	-13%
O=C(O)CC/C(=N/Nc1ccc([N+](=O)[O-])cc1)C(=O)O	10	22	-15%	45%
CC(C)c1ccc(S(=O)(=O)c2nnn3c2nc(NCCc2ccccc2)c2sccc23)cc1	.	.	9%	0%
O=C(Nc1cccc2nsnc12)c1cccs1	35*	99*	0%	5%
CN(C)c1cccc(C(=O)N2CCC(c3ccncc3)CC2)c1	.	.	-10%	-1%
COC(=O)c1ccccc1NC(=O)c1cc2ccccc2o1	17	40	1%	15%
COc1cccc(NC(=O)CCc2c(C)nc3c4cccnc4nn3c2C)c1	.	.	-22%	2%
Clc1ccc(-c2cn3c(n2)CCC3)cc1	28*	73	-26%	-8%
O=C(/C=C/c1ccc([N+](=O)[O-])cc1)c1ccco1	-3	-3	-8%	-27%
Cc1ccc(S(=O)(=O)C2(C(=O)Nc3ccc(C(C)C)cc3)CC2)cc1	50*	83*	22%	2%
O=C(NC(=S)Nc1ccccc1[N+](=O)[O-])c1ccco1	22*	63	-3%	50µM*
CCOc1ccc(NC(=O)CSC2=Nc3ccccc3C3=NC(CC(=O)NCc4cccs4)C(=O)N23)cc1 (stereo not given)	.	.	-23%	1%
COc1ccccc1NC(=O)C1CCN(S(=O)(=O)c2cn(C)cn2)CC1	.	.	29%	5%
CCC(=O)Nc1cccc(NC(=S)NC(=O)c2ccccc2)c1	54*	16*	48%	45µM*
COc1ccc(NCc2ccc([N+](=O)[O-])s2)cc1	21*	31	0%	?
COc1cccc(Cn2c(=O)n(-c3ccccc3C)c(=O)c3c2c2cc(C)ccc2n3C)c1	.	.	-24%	25%
CCOC(=O)c1ccc(NC(=O)CSc2cc(-c3ccccc3)nc(C)n2)cc1	.	.	-21%	-4%
